Key:
Assay in all cases: protein-binding microarray (PBM); PBM: ~300 nM protein, 6 mM HEPES pH 7.8, 80 mM KCl, 0.5 mM EDTA, 0.5 mM EGTA, 6% glycerol, 35 ng/ul poly-dIdC, 1% milk, 1 h, room temperature; Ap Aiptasia and Nv Nematostella (sea anemones) / Co Capsaspora / Aq Amphimedon (sponge) / Dm Drosophila / Hu human; RHD is the Rel homology domain; high values mean tight binding
Conditions in all cases: dsDNA, one strand shown
GST-Ap-NF-kB RHD = molecular target: T1, GST-Ap-NF-kB RHD (Exaiptasia pallida (Aiptasia), UniProt A0A913YAJ5 2-422)
T1 sequence: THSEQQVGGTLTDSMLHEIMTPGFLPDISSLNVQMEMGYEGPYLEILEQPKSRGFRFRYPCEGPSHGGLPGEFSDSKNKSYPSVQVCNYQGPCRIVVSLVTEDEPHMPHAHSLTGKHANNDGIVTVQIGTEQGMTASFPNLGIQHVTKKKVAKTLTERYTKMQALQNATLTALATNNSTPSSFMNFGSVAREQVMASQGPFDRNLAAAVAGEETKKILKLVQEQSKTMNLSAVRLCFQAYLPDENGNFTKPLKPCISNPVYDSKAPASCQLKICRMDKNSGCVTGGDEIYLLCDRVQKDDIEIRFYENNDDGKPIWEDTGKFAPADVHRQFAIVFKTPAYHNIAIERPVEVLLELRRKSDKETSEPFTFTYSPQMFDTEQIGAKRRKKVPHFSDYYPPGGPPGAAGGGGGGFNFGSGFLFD

GST-Co-NF-kB = molecular target: T2, GST-Co-NF-kB (Capsaspora owczarzaki, UniProt F1ARL5 200-546)
T2 sequence: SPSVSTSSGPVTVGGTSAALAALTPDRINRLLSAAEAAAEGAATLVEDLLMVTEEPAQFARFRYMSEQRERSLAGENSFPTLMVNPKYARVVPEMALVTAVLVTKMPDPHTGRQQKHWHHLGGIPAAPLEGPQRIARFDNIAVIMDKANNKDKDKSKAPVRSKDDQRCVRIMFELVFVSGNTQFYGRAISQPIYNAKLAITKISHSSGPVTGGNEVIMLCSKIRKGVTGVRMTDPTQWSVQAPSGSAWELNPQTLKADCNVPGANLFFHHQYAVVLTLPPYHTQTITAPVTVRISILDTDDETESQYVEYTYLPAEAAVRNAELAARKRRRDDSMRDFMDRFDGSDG

GST-Dm-Relish = molecular target: T3, GST-Dm-Relish (Drosophila melanogaster, UniProt Q94527 99-473)
T3 sequence: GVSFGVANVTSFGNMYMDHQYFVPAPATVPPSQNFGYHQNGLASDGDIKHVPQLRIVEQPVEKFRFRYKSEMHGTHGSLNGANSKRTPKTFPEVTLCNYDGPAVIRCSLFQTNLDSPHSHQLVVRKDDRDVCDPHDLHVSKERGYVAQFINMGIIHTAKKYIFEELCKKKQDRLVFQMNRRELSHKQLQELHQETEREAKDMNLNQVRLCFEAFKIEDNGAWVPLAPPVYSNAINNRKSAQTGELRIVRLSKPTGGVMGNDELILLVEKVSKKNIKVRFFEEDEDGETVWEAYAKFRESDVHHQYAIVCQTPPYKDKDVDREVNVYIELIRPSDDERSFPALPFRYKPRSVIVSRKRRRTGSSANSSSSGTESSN

GST-Aq-NF-kB = molecular target: T4, GST-Aq-NF-kB (Amphimedon queenslandica, UniProt A9Y5G7 2-389)
T4 sequence: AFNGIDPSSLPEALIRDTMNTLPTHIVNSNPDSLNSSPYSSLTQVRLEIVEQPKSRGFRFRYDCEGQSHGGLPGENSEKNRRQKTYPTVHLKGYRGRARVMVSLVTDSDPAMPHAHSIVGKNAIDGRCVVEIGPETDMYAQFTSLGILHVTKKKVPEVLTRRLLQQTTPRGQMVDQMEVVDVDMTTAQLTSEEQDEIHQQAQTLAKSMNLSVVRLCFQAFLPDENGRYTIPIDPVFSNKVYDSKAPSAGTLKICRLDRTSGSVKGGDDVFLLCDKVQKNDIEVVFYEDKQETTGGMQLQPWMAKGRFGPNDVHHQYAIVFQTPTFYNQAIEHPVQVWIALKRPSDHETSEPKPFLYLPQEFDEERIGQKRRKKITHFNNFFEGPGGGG

[1] = molecular target: T5, GST-Nv-NF-kB (Cys allele) (Nematostella vectensis, UniProt E5G601 2-411)
T5 sequence: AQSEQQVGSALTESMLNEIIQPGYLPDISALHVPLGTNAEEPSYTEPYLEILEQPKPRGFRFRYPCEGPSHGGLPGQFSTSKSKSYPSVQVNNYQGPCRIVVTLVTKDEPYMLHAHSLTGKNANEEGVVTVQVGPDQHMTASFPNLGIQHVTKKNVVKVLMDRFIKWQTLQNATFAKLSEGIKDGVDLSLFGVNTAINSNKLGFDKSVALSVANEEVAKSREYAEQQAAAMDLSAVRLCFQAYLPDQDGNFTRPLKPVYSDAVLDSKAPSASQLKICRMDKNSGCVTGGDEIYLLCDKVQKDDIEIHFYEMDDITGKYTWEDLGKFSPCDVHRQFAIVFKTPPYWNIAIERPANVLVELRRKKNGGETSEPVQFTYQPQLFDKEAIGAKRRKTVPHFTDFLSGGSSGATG

| Sequence | binding signal (GST-Ap-NF-kB RHD) [z-score] | binding signal (GST-Co-NF-kB) [z-score] | binding signal (GST-Dm-Relish) [z-score] | binding signal (GST-Aq-NF-kB) [z-score] | binding signal [1] [z-score] |
| --- | --- | --- | --- | --- | --- |
| CCGATTAACATCAGGGGGGGAGATGATGTTAATCGGGTCTTGATTCGCTTGACGCTGCTG | 5.6 | 8.63 | 3.66 | 4.59 | – |
| CCGATTAACATCATTTATCCCGGTGATGTTAATCGGGTCTTGATTCGCTTGACGCTGCTG | 1.16 | 2.85 | 1.77 | 1.14 | – |
| CCGATTAACATCAGGAAAGCCCATGATGTTAATCGGGTCTTGATTCGCTTGACGCTGCTG | 1.24 | – | 4.29 | 3.12 | – |
| CCGATTAACATCAAGGGCATCCCTGATGTTAATCGGGTCTTGATTCGCTTGACGCTGCTG | 1.42 | – | 5.6 | 2.86 | – |
| CCGATTAACATCACGGAATGCCCTGATGTTAATCGGGTCTTGATTCGCTTGACGCTGCTG | 1.03 | – | 1.71 | 2.6 | – |
| CCGATTAACATCAGGGCATCCCATGATGTTAATCGGGTCTTGATTCGCTTGACGCTGCTG | 1.37 | – | 5.99 | 2.34 | – |
| CCGATTAACATCAGGCAATCCCATGATGTTAATCGGGTCTTGATTCGCTTGACGCTGCTG | 1 | – | 2.82 | 1.38 | – |
| CCGATTAACATCAGGAATCCCAATGATGTTAATCGGGTCTTGATTCGCTTGACGCTGCTG | 1.71 | – | 7.14 | 1.48 | – |
| CCGATTAACATCAAGGAAAGCCCTGATGTTAATCGGGTCTTGATTCGCTTGACGCTGCTG | 1.19 | – | 3.3 | 3.45 | – |
| CCGATTAACATCACGGGATTGCCTGATGTTAATCGGGTCTTGATTCGCTTGACGCTGCTG | 1.39 | – | 2.08 | 2.41 | – |
| CCGATTAACATCAGGTAACCCCATGATGTTAATCGGGTCTTGATTCGCTTGACGCTGCTG | 3.05 | 2.06 | 6.29 | 2.29 | – |
| CCGATTAACATCACCTCCCCCCCTGATGTTAATCGGGTCTTGATTCGCTTGACGCTGCTG | 4.48 | 3.77 | 4.13 | 3.93 | – |
| CCGATTAACATCACGGCAACCCCTGATGTTAATCGGGTCTTGATTCGCTTGACGCTGCTG | 1.78 | – | 1.46 | 2.35 | – |
| CCGATTAACATCAAGAAATTTCCTGATGTTAATCGGGTCTTGATTCGCTTGACGCTGCTG | – | – | – | 2.06 | 1.11 |
| CCGATTAACATCACGGAGATCCCTGATGTTAATCGGGTCTTGATTCGCTTGACGCTGCTG | 1.39 | – | 4.73 | 3.81 | – |
| CCGATTAACATCACGGGCTTTCCTGATGTTAATCGGGTCTTGATTCGCTTGACGCTGCTG | 1.64 | – | 3.81 | 4.66 | – |
| CCGATTAACATCAGGAGGTTCCCTGATGTTAATCGGGTCTTGATTCGCTTGACGCTGCTG | 2.28 | – | 2.47 | 3.68 | – |
| CCGATTAACATCAGGAAACACCATGATGTTAATCGGGTCTTGATTCGCTTGACGCTGCTG | 1 | – | 1.77 | 1.49 | – |
| CCGATTAACATCAGTAGTGGGGCTGATGTTAATCGGGTCTTGATTCGCTTGACGCTGCTG | – | – | – | 1.72 | 1.01 |

Reference: PMC5700166
